Screens: PubChem, The Scripps Research Institute Molecular Screening Center
A selection: hits, their analogues and other compounds. The true share with any hit is near 3.5%.
GPR151 ag: human GPR151 activation. PathHunter beta-arrestin GPR151 cells, luminescence. activation, % at 11.2 µM. 650,000 tested, 1% active. AID 1508602; in the data active means activation above about 4.9%;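 further: 0% = median of compound wells and 100% = cells with positive control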
MITF inh: human MITF inhibition, primary screen | O75030 | AlphaScreen MITF homodimerization, bead proximity signal | inhibition, % at 2.6 µM | 650,000 tested, 0.91% active | AID 1259374; in the data active means inhibition above about 50%;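 further: 0% = vehicle wells with protein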
FBW7 activator: activators of human E3 ligase FBW7; Q969H0; AlphaScreen FBW7–phospho-cyclin E peptide binding, activator screen; normalized activity (activation), % at 26.1 µM; 650,000 tested, 0.13% active; AID 1259310; in the data active means normalized activity above about 1.9%;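 further: purified mutant Fbw7 with reduced substrate affinity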
Target sequence (Q969H0 whole entry, looked up): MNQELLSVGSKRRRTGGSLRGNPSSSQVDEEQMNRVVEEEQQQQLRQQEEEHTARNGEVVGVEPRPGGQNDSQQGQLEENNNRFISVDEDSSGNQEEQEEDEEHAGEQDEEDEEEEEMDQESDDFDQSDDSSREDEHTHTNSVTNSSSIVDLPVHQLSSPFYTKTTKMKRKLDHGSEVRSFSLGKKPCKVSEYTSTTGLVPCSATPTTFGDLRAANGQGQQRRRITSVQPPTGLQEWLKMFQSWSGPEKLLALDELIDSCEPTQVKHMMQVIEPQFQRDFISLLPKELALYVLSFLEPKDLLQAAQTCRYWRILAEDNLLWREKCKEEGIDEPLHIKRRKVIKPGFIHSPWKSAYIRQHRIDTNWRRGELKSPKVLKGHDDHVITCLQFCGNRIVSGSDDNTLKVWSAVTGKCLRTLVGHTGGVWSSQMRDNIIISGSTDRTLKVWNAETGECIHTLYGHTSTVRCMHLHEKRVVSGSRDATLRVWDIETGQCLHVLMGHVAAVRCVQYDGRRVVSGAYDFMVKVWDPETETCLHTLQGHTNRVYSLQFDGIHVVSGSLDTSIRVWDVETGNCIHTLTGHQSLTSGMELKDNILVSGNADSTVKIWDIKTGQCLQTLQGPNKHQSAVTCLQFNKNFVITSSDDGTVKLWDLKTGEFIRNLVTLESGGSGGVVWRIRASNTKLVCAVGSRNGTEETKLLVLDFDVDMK
TEAD-YAP inh: TEAD-YAP interaction inhibition; HEK-TIYL cells, TEAD-Gal4/YAP UAS-luciferase luminescence; inhibition, % at 9.12 µM; 640,000 tested, 1.4% active; in the data active means inhibition above about 32%;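 further: 0% = median of test compound wells and 100% = reference inhibitor wells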
Active calls of the source: *.

For CCOC(=O)/C=C1\Nc2ccccc2NC1=O the results were GPR151 ag -1, MITF inh 15, FBW7 activator 0 and TEAD-YAP inh -2.
NC(=O)c1ccc(-c2nc(Nc3ccc(N4CCOCC4)cc3)c3[nH]cnc3n2)cc1 was read as GPR151 ag 1, MITF inh -2, FBW7 activator 0 and TEAD-YAP inh 73*.
CC(C)(C)c1ccc(-c2nc(-c3ccccc3)no2)cc1 was read as GPR151 ag 1, MITF inh 0, FBW7 activator 0 and TEAD-YAP inh 77*.
`Brc1ccc2ncnc(NCc3ccccc3)c2c1` gave GPR151 ag 0, MITF inh -5, FBW7 activator 0 and TEAD-YAP inh 60*.
For c1cncc(CNc2nc(N3CCN(Cc4ccc5c(c4)OCO5)CC3)nc3c2ncn3C2CCCCC2)c1 the results were GPR151 ag 2, MITF inh 7, FBW7 activator 0 and TEAD-YAP inh -14.
Screening Cc1ncn(-c2ccc(Nc3ncc4cccc(-c5ccccc5)c4n3)cc2)n1 returned GPR151 ag 1, MITF inh 6, FBW7 activator -1 and TEAD-YAP inh 9.
`CCCNc1nc(-c2cccs2)nc2c1ncn2-c1ccsc1` gave GPR151 ag -1, MITF inh 4, FBW7 activator 0 and TEAD-YAP inh 14.
Screening O=C(CC(Sc1cccc2cccnc12)c1ccc(OC(F)F)cc1)c1ccco1 (configuration not stated) returned GPR151 ag -2, MITF inh -14, FBW7 activator -2 and TEAD-YAP inh 51*.
CN(CCc1ccccn1)Cc1ccc(C(=O)NCc2ccccc2Cl)c(=O)[nH]1 was read as GPR151 ag -3, MITF inh 4, FBW7 activator 0 and TEAD-YAP inh -4.
For COc1ccc(C(=O)N2CCN(Cc3ccccc3)CC2)cc1 the results were GPR151 ag 0, MITF inh 47, FBW7 activator 0 and TEAD-YAP inh 1.
For Clc1ccc(-c2cnc3ccc(NCCc4ccccn4)nn23)cc1 the results were GPR151 ag 1, MITF inh 18, FBW7 activator 1 and TEAD-YAP inh 29.
`CCOc1ccc(-c2cc(C(=O)N/N=C(\C)c3cccs3)[nH]n2)cc1` gave GPR151 ag -1, MITF inh 10, FBW7 activator 0 and TEAD-YAP inh 60*.
CNc1nc(-c2ccc3c(c2)CCN3C(C)=O)c(C)s1 was read as GPR151 ag 1, MITF inh 22, FBW7 activator 1 and TEAD-YAP inh -47.
Screening CCc1ccc(-c2nc(CS(=O)CC(=O)NCc3ccc(Cl)cc3)c(C)o2)cc1 (configuration not stated) returned GPR151 ag 1, MITF inh -8, FBW7 activator 0 and TEAD-YAP inh 8.
`CC(C)CN1CCN(Cc2ccc3cccc(F)c3n2)CC1CCO` (configuration not stated) gave GPR151 ag -1, MITF inh 6, FBW7 activator 0 and TEAD-YAP inh -4.
`CCCCNc1cc(N2CCN(CCO)CC2)c2noc3c2c1C(=O)c1ccccc1-3` gave GPR151 ag -1, MITF inh 54*, FBW7 activator 0 and TEAD-YAP inh 20.
COc1ccc(OC)c(Nc2cc(C)nc3ccccc23)c1 was read as GPR151 ag 0, MITF inh -3, FBW7 activator 0 and TEAD-YAP inh 37*.
For CC(C)(C)OC(=O)NCC(=O)Oc1ccc2c3c(c(=O)oc2c1)CCCC3 the results were GPR151 ag 0, MITF inh 8, FBW7 activator 0 and TEAD-YAP inh 14.
O=C(Nc1cc(-c2ccncc2)c[nH]c1=O)C1Cc2c(ccc3ccccc23)O1 (configuration not stated) was read as GPR151 ag -1, MITF inh 7, FBW7 activator 0 and TEAD-YAP inh 33*.
CCOCc1cc(CN2CCN(c3ccccc3)CC2)c(O)c2ncccc12 was read as GPR151 ag 1, MITF inh 95*, FBW7 activator -1 and TEAD-YAP inh 59*.
`O=C(CCC1CCCC1)Nc1ccc2c(c1)C(=O)NCCO2` gave GPR151 ag -1, MITF inh 6, FBW7 activator 0 and TEAD-YAP inh -63.
O=C(CCN1C(=O)C2C3C=CC(CC3)C2C1=O)N1CCN(c2ccccn2)CC1 (configuration not stated) was read as GPR151 ag 0, MITF inh -8, FBW7 activator 0 and TEAD-YAP inh -2.
For COc1ccccc1NC(=O)CSc1nc2cc3c(cc2cc1C#N)OCCO3 the results were GPR151 ag -1, MITF inh 23, FBW7 activator 1 and TEAD-YAP inh 62*.
CC[n+]1c(/C=C/c2ccc(OC)c(OC)c2)ccc2ccccc21 was read as GPR151 ag 1, MITF inh 15, FBW7 activator 1 and TEAD-YAP inh 59*.
`C=CCn1c(SCC(=O)OCC)nc2sc3c(c2c1=O)CCC(C(C)(C)C)C3` (configuration not stated) gave GPR151 ag 0, MITF inh 2, FBW7 activator 0 and TEAD-YAP inh 38*.
CC(C)(C)c1ccc(C(=O)Nc2ccccc2C(N)=O)cc1 was read as GPR151 ag -4, MITF inh 17, FBW7 activator 2.1* and TEAD-YAP inh 56*.
For O=C(Oc1cccc2ccccc12)N1CCN2C(=O)[C@@H]3CSCN3C(=O)[C@H]2C1 the results were GPR151 ag 0, MITF inh -16, FBW7 activator 0 and TEAD-YAP inh 35*.
Screening Cc1ccc(-c2cc(C(F)(F)F)n3nc(C(N)=O)cc3n2)cc1 returned GPR151 ag 2, MITF inh 0, FBW7 activator 0 and TEAD-YAP inh -16.
Oc1ccc(/C=N/n2c(-c3ccncc3)n[nH]c2=S)cc1O was read as GPR151 ag -1, MITF inh 63*, FBW7 activator 0 and TEAD-YAP inh 4.
`O=C(Nc1cnc2ccccc2c1)c1cccc(F)c1` gave GPR151 ag -1, MITF inh -3, FBW7 activator 0 and TEAD-YAP inh 36*.
For CCCOc1ccc(C2C(=O)N(C3CCC(C)CC3)CC(=O)N2Cc2ccccc2)cc1OC (configuration not stated) the results were GPR151 ag -1, MITF inh -4, FBW7 activator 0 and TEAD-YAP inh -5.
`O=C(N/N=C/c1ccc(O)cc1)c1cc(O)c(O)c(O)c1` gave GPR151 ag 0, MITF inh 59*, FBW7 activator 0 and TEAD-YAP inh 8.
`Cc1ccnc(NC(=O)Cn2ncc3c2-c2cc(C)ccc2OC3)c1` gave GPR151 ag 0, MITF inh -6, FBW7 activator 0 and TEAD-YAP inh -1.
O=C(Nc1ccc(Nc2ccccc2)cc1)c1ccc(C(=O)c2ccccc2)o1 was read as GPR151 ag 3, MITF inh 9, FBW7 activator 0 and TEAD-YAP inh 43*.
`Oc1ccc(Cl)cc1/C=N/Nc1nnc2c(n1)[nH]c1ccccc12` gave GPR151 ag 1, MITF inh 3, FBW7 activator 0 and TEAD-YAP inh -9.
`N#C/C(C(N)=O)=C1\Oc2c(cc(O)cc2-c2ccccc2)S1` gave GPR151 ag 0, MITF inh 6, FBW7 activator 0 and TEAD-YAP inh 37*.
Screening CCOc1ccc(NC(=O)c2cccc(O)c2)cc1 returned GPR151 ag -6, MITF inh 7, FBW7 activator 0 and TEAD-YAP inh 80*.
